DRD3 antagonist: D3 dopamine receptor (human) antagonism | P35462 | D3R cells, DiscoveRx beta-arrestin luminescence, antagonist mode; stronger effect = lower value | max response, negative = inhibition, % | 360,000 tested, 2.5% active | AID 652054; in the data active = max response below about -50%; also: % is scaled to controls: 0 for no effect and ±100 for the full control effect
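Cells plated overnight at 1500 cells/well, then exposed to library compounds with dopamine controls for 90 minutes at 37 degrees C. DiscoveRx reagent added for 30–60 minutes at room temperature; luminescence read, quantitative HTS format.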
D1 antagonist: blocks dopamine activation of the human D1 receptor; HEK293 TREx D1 cells, calcium flux, dopamine EC80; stronger effect = lower value; activity change, negative = inhibition, % at 10 µM; 360,000 tested, 3.2% active; in the data active = activity change below about -30%; also: % is scaled to controls: 0 for no effect and ±100 for the full control effect
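Tetracycline-induced HEK293 T-REx cells with force-coupled D1 receptor were loaded with a no-wash calcium dye. Compound was added after a 10 s baseline and read kinetically for 180 s; EC80 dopamine was then added and calcium flux followed another 180 s.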
D1 potentiator: human D1 dopamine receptor positive modulation | P21728 | HEK293 TREx D1 cells, calcium flux, dopamine EC20 potentiation | potentiation, % at 10 µM | 360,000 tested, 0.036% active; in the data active = potentiation above about 30%; also: 0% is about no effect
D3 ag: D3 dopamine receptor (human) agonism | D3R DiscoveRx beta-arrestin cells, luminescence, 90 min | max activation, % | 410,000 tested, 0.58% active | AID 652048; in the data active = max activation above about 30%; also: 0% is about no effect
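Agonist-mode cell screen: cells plated at 1500/well and incubated overnight at 37 °C, then exposed to library compounds for 90 min at 37 °C. Detection reagent was added for 30–60 min at room temperature, and luminescence was read.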
ERG Ets-DNA blk: inhibitors of human ERG Ets domain-DNA interaction; Potency, µM (series often up to 76.9 µM), without a hit: top-dose FP activity, negative = inhibition, most hits filed as inhibitors; P11308; 370,000 tested, 0.028% active; fluorescence polarization, His-ERG Ets domain / labelled DNA; AID 624246; active = well fitted inhibition curve with a large enough effect in the polarisation, with a control signal flat; the % refers to the polarisation;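 also: polarization taken with two DNA probes labelled with fluorescein and Texas red; potency is read from the fitted curve at half-maximal effect; % of control where 0% means no effect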
Target sequence (P11308 whole entry, looked up, the tested form may be a part): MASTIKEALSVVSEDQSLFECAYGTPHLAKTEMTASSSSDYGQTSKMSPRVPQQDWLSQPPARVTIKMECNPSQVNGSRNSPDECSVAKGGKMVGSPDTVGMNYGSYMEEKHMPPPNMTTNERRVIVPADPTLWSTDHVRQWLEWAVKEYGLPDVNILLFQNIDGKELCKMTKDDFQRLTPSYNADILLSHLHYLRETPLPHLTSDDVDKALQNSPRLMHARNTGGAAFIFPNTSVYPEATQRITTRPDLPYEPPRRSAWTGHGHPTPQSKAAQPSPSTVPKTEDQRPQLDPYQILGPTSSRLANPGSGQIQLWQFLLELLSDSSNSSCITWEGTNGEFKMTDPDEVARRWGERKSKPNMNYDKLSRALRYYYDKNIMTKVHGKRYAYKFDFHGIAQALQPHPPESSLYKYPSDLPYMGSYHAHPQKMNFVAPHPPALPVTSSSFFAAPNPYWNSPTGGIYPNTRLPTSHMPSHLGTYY
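His-tagged ERG Ets domain (1 uM in the protein solution; 300mM KCl, 50mM Tris-HCl, 1mM EDTA, 1mM DTT, pH 7.5) received compound, then a probe mix of 5 nM fluorescein-DNA and 100nM Texas-615-DNA. Fluorescence polarization was read for both dyes.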
D1 agonist: agonists of human D1 dopamine receptor; P21728; HEK293 T-REx D1 cells, calcium flux, agonist mode; activation, % at 2 µM; 360,000 tested, 1% active; AID 504660; in the data active = activation above about 30%; also: 0% is about no effect
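Agonism was scored from calcium flux recorded over 180 s (1 read/s) after pintool compound addition, following a 10-cycle baseline. Cells were inducible force-coupled HEK293 TREx D1, plated overnight at 30 C and loaded with no-wash calcium dye.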
Starred values were filed as active, the others as inactive; ? = inconclusive; · = no result given. Sampled rows, rich in hits. Any-hit rate of the full collection: about 6.1%.

SMILES	DRD3 antagonist	D1 antagonist	D1 potentiator	D3 ag	ERG Ets-DNA blk	D1 agonist
Cc1ccc(NC(=O)C2CCN(C(=O)OC(C)(C)C)CC2)cc1S(=O)(=O)N1CCCCC1	13.7	-38.1*	0.6	-13.2	15.8%	0.5
CC1Cc2cc(S(=O)(=O)NCc3ccc(Cl)cc3)ccc2N1C(=O)C1CCC1 (stereo unspecified)	·	-16.8	1.2	-2.9	-1.4%	4.5
Cc1nc(C)c(C(=O)Nc2ccccc2)s1	1.7	4.8	-2.8	-4.8	-4.6%	5.6
S=c1[nH]nc(-c2ccccn2)n1/N=C/c1ccc(Br)s1	-55.6*	2.9	2.7	13.0	-7.9%	-0.5
Cc1noc(C)c1COc1ccccc1C(=O)N(C)Cc1ccco1	29.9	-17.9	·	-4.8	·	5.0
C1CCC(C(CC2CCCCN2)C2CCCCC2)CC1 (stereo unspecified)	-2.9	67.5	12.8	0.0	-3.6%	135.7*
COc1cc(N(C(=O)Cc2cccs2)C(C(=O)NC2CCCCC2)c2cccc(OC)c2OC)ccc1-n1cnnn1 (stereo unspecified)	-14.3	4.4	-6.3	-6.8	1.9%	4.1
C=CCC[C@H](Cc1ccc(F)cc1)C(=O)OC[C@H](Cc1c[nH]c2ccccc12)NC(=O)[C@H](CC=C)CC(=O)N[C@H](CO)Cc1ccccc1	5.1	·	·	8.7	1.9%	·
O=C(Nc1c2c(nn1-c1ccccc1)CS(=O)C2)c1ccc(S(=O)(=O)N2CCOCC2)cc1 (stereo unspecified)	-0.1	1.6	4.6	2.3	17.4%	3.5
COc1ccc(NS(=O)(=O)c2cccc(C(=O)NC3CCN(Cc4ccccc4)CC3)c2)cc1	-53.2*	-33.2*	-0.4	-23.4	-2.6%	2.2
Fc1cccc(Cl)c1CSc1nnnn1-c1ccc2c(c1)OCO2	-21.8	-32.1*	-5.6	-11.4	·	7.7
CN1CCC(OC(=O)c2ccccc2)CC1	6.2	5.3	-5.5	0.8	4.0%	6.7
COc1ccc([C@H]2C[C@H](n3cc(COC(=O)c4ccccc4)nn3)[C@@H](O)CN2C(=O)c2cccs2)cc1	-0.8	·	·	2.5	·	·
O=C(COC(=O)c1c2c(nc3ccccc13)/C(=C\c1cccs1)CCC2)Nc1ccccc1	43.2	-4.3	-2.2	38.2*	24.2%	3.6
Nc1nc(CN2CCN(Cc3ccc4c(c3)OCO4)CC2)nc(Nc2ccccc2)n1	?	-46.5*	-9.7	-4.3	4.9%	2.0
COC(=O)Nc1ccc2c(c1)N(C(=O)CCN1CCN3CCCC3C1)c1ccccc1S2 (stereo unspecified)	?	-4.0	-4.7	-3.3	-12.8%	0.9
O=C(NNC(=O)c1ccccc1C(F)(F)F)c1csc(N2CCOCC2)n1	-11.4	-50.6*	-14.9	0.1	13.7%	1.0
CC(C)Cn1cnc2c(c(-c3ccccc3)c(-c3ccccc3)n2Cc2ccco2)c1=N	-62.0*	20.2	-2.2	-1.9	7.8%	34.0*
CC(C)Cn1c(N)c(C(=O)COC(=O)c2cc(C(F)(F)F)nc3ccccc23)c(=O)n(C)c1=O	94.7	-17.9	-5.9	33.9*	-0.9%	-0.8
C/C(N)=C(/C#N)C(=O)COC(=O)c1cccc2ccccc12	-19.9	-34.3*	-10.4	1.1	24.8%	3.0
Cn1cc(S(=O)(=O)N2CCN(c3ccccc3F)CC2)c(=O)n(C)c1=O	-19.7	1.7	-3.5	-2.5	0.1%	-0.8
CCOc1cc(/C=C/C(=O)Nc2ccc(C(=O)NCCN(CC)CC)cc2)ccc1OCC(C)C	8.2	-41.0*	-11.0	0.1	11.0%	5.0
Cc1ccc(S(=O)(=O)N2[C@@H](c3ccccc3F)C(C(=O)O)=CC[C@H]2c2ccc(Cl)c(Cl)c2)cc1	-6.6	-24.0	-11.3	-21.1	-5.3%	58.4*
CCOC(=O)C(C)(C)Sc1nc2c(cnn2-c2ccc(Cl)cc2)c(=O)[nH]1	4.8	14.0	-2.6	-0.9	14.6%	25.6
O=C(COC(=O)CNC(=O)c1ccc(Br)cc1)Nc1nnc(-c2ccccc2)o1	26.7	-37.8*	0.0	3.9	-0.4%	4.5
SMILES	DRD3 antagonist	D1 antagonist	D1 potentiator	D3 ag	ERG Ets-DNA blk	D1 agonist
Cc1nc(NCCc2ccc(S(N)(=O)=O)cc2)c2c3c(sc2n1)CCC3	40.9	1.4	-0.3	35.2*	-2.3%	0.5
O=S(=O)(c1ccccc1)N(Cc1ccc(Cl)cc1)c1ccncc1	0.9	5.1	3.4	-0.8	-7.3%	2.4
O=C(c1ccc(Nc2nc3ccccc3n3nnnc23)cc1)N1CCN(c2ccc(F)cc2)CC1	·	-14.9	-0.3	0.5	0.0%	-0.1
Cc1ccc(CNc2ccc(S(=O)(=O)N3CCOCC3)cc2[N+](=O)[O-])cc1	-6.2	-56.6*	1.9	-3.9	-3.6%	5.5
Cc1cc(=O)n2[nH]c(SCc3ccccc3)nc2n1	30.5	3.8	-0.6	4.2	-7.4%	-0.1
Cc1cccc(C)c1NC(=O)CN(C)C(=O)CSC(=S)N1CCCC1	16.1	-7.2	2.8	8.6	3.4%	3.9
Cc1ccc2cc(CN(CCN3CCCC3)C(=O)Nc3ccc(F)cc3)c(=O)[nH]c2c1C	-77.7*	2.9	-4.0	-23.6	-0.3%	2.6
O=C(NCCN1CCC(n2c(=O)[nH]c3ccccc32)CC1)c1ccccc1C(F)(F)F	-76.8*	·	·	-12.9	·	·
CC(C)(C)[C@H]1C=C(C(N)=O)O[C@@H](OCc2ccc(CO)cc2)C1	10.5	-30.7*	1.8	0.3	-5.6%	-3.0
S=c1sc2c(Cl)ncnc2n1-c1ccccc1	-61.4*	-44.1*	-12.2	-5.8	4.3%	2.4
O=S(=O)(/C(=C/c1ccc(C(F)(F)F)cc1)c1nc2ccccc2[nH]1)c1ccccc1	-77.2*	3.7	-4.4	-28.9	-14.6%	0.8
Nc1ccc(C23CC4CC(CC(O)(C4)C2)C3)cc1	-50.3*	8.1	-3.9	-0.2	7.9%	1.2
CC1(C(=O)NS(=O)(=O)c2ccc(Cl)cc2)CCN1C(=O)CCc1cccs1 (stereo unspecified)	24.2	·	·	5.0	·	·
Cc1nnc(SC(C)C(=O)Nc2nccs2)s1 (stereo unspecified)	-4.4	-33.4*	-4.8	-1.3	-6.0%	2.6
C/C(=N\NC(=O)c1cc2ccccc2cc1O)c1ccc(C)o1	?	-6.8	1.3	-11.5	7.1%	4.4
COc1ccc([N+](=O)[O-])cc1/C=N/NC(=O)CNC(=O)C(c1ccccc1)c1ccccc1	0.0	-32.1*	-8.2	-18.6	-1.9%	2.1
CC1(C)Cc2cccc(C(=O)NC3CCN(Cc4ccccc4)CC3)c2O1	-76.7*	8.4	5.0	-10.3	-1.5%	0.0
CC(=O)C1=C(c2ccccc2)NC(=O)NC1c1ccccc1OCC(=O)Nc1ccccc1 (stereo unspecified)	-2.1	2.1	9.3	0.3	6.7%	0.0
CC1(OC(=O)CCc2ccccc2)C(=O)C=C2C=C(c3ccc(C#N)cc3)N(c3ccccc3)C=C2C1=O (stereo unspecified)	0.0	-36.8*	-4.9	-19.9	3.7%	6.8

Screening results deposited in PubChem BioAssay by National Center for Advancing Translational Sciences (NCATS).
